Data taken from PubChem BioAssay (NCATS).
Values without a mark were called inactive. For part of these data: Potency and affinity values are given separately. Calls of active or inactive are those of the source. No rule for the calls is given here.

Key:
[1] = Ebola virus entry assay, green fluorescence channel
[2] = Ebola virus entry assay, blue channel fluorescence
[3] = Ebola virus entry assay, ratio channel
[4] = Ebola virus entry assay, reporter ratio channel; Channel type: primary
For efficacy in this document: 0% is about no effect.

| Structure (SMILES) | efficacy [1] | AC50 [2] | AC50 [3] | AC50 [4] | outcome [3] | outcome [2] | outcome [4] |
| --- | --- | --- | --- | --- | --- | --- | --- |
| C[C@]1(Cn2ccnn2)[C@H](C(=O)O)N2C(=O)C[C@H]2S1(=O)=O | -31% | 0.282 µM (active) | 0.316 µM (active) | 0.316 µM (active) |  |  |  |
| COc1ccc(-n2nc(CCC(=O)N(C)O)cc2-c2ccc(Cl)cc2)cc1 | 77.8% | 11.2 µM (active) | 10 µM (active) | 10 µM (active) |  |  |  |
| CCCCCCCCCCCCCCCC[N+](C)(C)Cc1ccccc1 | -178% | 31.6 µM (active) | 22.4 µM (active) | 22.4 µM (active) |  |  |  |
| CCc1ccc(C(=O)C(C)CN2CCCCC2)cc1 (centres undefined) | 36.6% | 39.8 µM (active) |  | 28.2 µM (active) | inactive |  |  |
| CN(C)CCOC1=Cc2ccccc2Sc2ccc(Cl)cc21 | 46.9% | 15.8 µM (active) | 12.6 µM (active) | 12.6 µM (active) |  |  |  |
| Oc1c(Cl)cc(Cl)c2cccnc12 | 73.4% | 39.8 µM (active) |  | 39.8 µM (active) | inactive |  |  |
| CCOC(=O)COc1ccc2c(C)c(CCN(CC)CC)c(=O)oc2c1Cl | 158% | 28.2 µM (active) | 25.1 µM (active) | 25.1 µM (active) |  |  |  |
| CN1CCN(CCCN2c3ccccc3Sc3ccc(S(=O)(=O)N(C)C)cc32)CC1 | 146% | 2.51 µM (active) | 2.24 µM (active) | 2.24 µM (active) |  |  |  |
| CCC(=O)O[C@]1(C(=O)CCl)[C@@H](C)C[C@H]2[C@@H]3CCC4=CC(=O)C=C[C@]4(C)[C@@]3(F)[C@@H](O)C[C@@]21C | 88.5% | 31.6 µM (active) | 31.6 µM (active) | 31.6 µM (active) |  |  |  |
| CC1=C(C)C(=O)C(C(CCCCCC(=O)O)c2ccccc2)=C(C)C1=O (centres undefined) | 61.1% |  |  |  | inactive | inactive | inactive |
| CC(C)N=C(N)/N=C(\N)Nc1ccc(Cl)cc1 | 78.8% | 39.8 µM (active) |  | 39.8 µM (active) | inactive |  |  |
| Cc1c(C)n(Cc2ccccc2)c2ccc(C(=O)OCCN(C)C)cc12 | 60.6% | 3.16 µM (active) | 3.16 µM (active) | 3.16 µM (active) |  |  |  |
| O=c1[nH]c2ccccc2n1CCCN1CCN(C(c2ccccc2)c2ccccc2)CC1 | -120% | 12.6 µM (active) | 3.98 µM (active) | 3.98 µM (active) |  |  |  |
| COc1ccc(-c2cc(C(F)F)nn2-c2ccc(S(N)(=O)=O)cc2)cc1F | 77% | 25.1 µM (active) | 14.1 µM (active) | 14.1 µM (active) |  |  |  |
| CCOc1ccccc1O[C@H](c1ccccc1)[C@H]1CNCCO1 | 89.3% | 14.1 µM (active) | 15.8 µM (active) | 15.8 µM (active) |  |  |  |
| NC1(c2ccc(-c3nc4ccn5c(=O)[nH]nc5c4cc3-c3ccccc3)cc2)CCC1 | 104% | 2.82 µM (active) | 2.51 µM (active) | 2.51 µM (active) |  |  |  |
| CC(C)C[C@@H]1[C@H](c2ccccc2)OC(=O)N1CCCN1CCCCCC1 | 64.2% | 12.6 µM (active) | 8.91 µM (active) | 8.91 µM (active) |  |  |  |
| Cc1c(C)c2c(c(C)c1OC(=O)CCC(=O)OCCO)CC[C@@](C)(CCC[C@H](C)CCC[C@H](C)CCCC(C)C)O2 | -73.4% | 39.8 µM (active) |  | 39.8 µM (active) | inactive |  |  |
| CC[C@]12CCCN3CCc4c(n(c5ccccc45)C(=O)C1)[C@@H]32 | 62% | 28.2 µM (active) | 28.2 µM (active) | 28.2 µM (active) |  |  |  |
| CCCCN(CCCC)CCC(O)c1cc2c(Cl)cc(Cl)cc2c2cc(C(F)(F)F)ccc12 (centres undefined) | 131% | 7.94 µM (active) | 4.47 µM (active) | 4.47 µM (active) |  |  |  |
| CC(Oc1c(Cl)cccc1Cl)C1=NCCN1 (centres undefined) | 76.8% | 39.8 µM (active) |  | 39.8 µM (active) | inactive |  |  |
| CCNC(=O)N1CCN(CCCC(c2ccc(F)cc2)c2ccc(F)cc2)CC1 | 111% | 12.6 µM (active) | 11.2 µM (active) | 11.2 µM (active) |  |  |  |
| CN(C)C(=S)SC(=S)N(C)C | -50.4% | 5.62 µM (active) | 5.01 µM (active) | 5.01 µM (active) |  |  |  |
| CCN(CC)CCOc1ccc(/C(=C(\Cl)c2ccccc2)c2ccccc2)cc1 | -182% | 1.58 µM (active) | 1.26 µM (active) | 1.26 µM (active) |  |  |  |
| CCN(CC)CCOC(=O)C1(c2ccccc2)CCCC1 | 69.1% | 28.2 µM (active) | 20 µM (active) | 20 µM (active) |  |  |  |
| CN1CCN(C2Cc3ccccc3Sc3ccc(Cl)cc32)CC1 (centres undefined) | 95.7% | 5.01 µM (active) | 5.01 µM (active) | 5.01 µM (active) |  |  |  |

| Structure (SMILES) | efficacy [1] | AC50 [2] | AC50 [3] | AC50 [4] | outcome [3] | outcome [2] | outcome [4] |
| --- | --- | --- | --- | --- | --- | --- | --- |
| CCN(CC)CCCC(C)Nc1c2ccc(Cl)cc2nc2ccc(OC)cc12 (centres undefined) | 40.6% | 25.1 µM (active) | 25.1 µM (active) | 25.1 µM (active) |  |  |  |
| CCCCCCCCOc1ccccc1C(=O)Nc1ccc(C(=O)OCC[N+](C)(CC)CC)cc1 | -202% | 10 µM (active) | 2.51 µM (active) | 2.51 µM (active) |  |  |  |
| O=C(c1ccc(F)cc1)C1CCN(CCn2c(=O)[nH]c3ccccc3c2=O)CC1 | 78.1% | 28.2 µM (active) | 17.8 µM (active) | 17.8 µM (active) |  |  |  |
| CCC(C(=O)OCCOCCN(CC)CC)c1ccccc1 (centres undefined) | 61.4% | 28.2 µM (active) | 22.4 µM (active) | 22.4 µM (active) |  |  |  |
| COc1cccc(CCc2ccccc2OCC(CN(C)C)OC(=O)CCC(=O)O)c1 (centres undefined) | 95.8% | 1.78 µM (active) | 2 µM (active) | 2 µM (active) |  |  |  |
| C[C@@H]1C[C@H]2[C@@H]3C[C@H](F)C4=CC(=O)C(Cl)=C[C@]4(C)[C@@]3(F)[C@@H](O)C[C@]2(C)[C@@]1(O)C(=O)CO | 76% | 39.8 µM (active) |  | 39.8 µM (active) | inactive |  |  |
| COc1cccc2c1C(=O)c1c(O)c3c(c(O)c1C2=O)C[C@@](O)(C(C)=O)C[C@@H]3O[C@H]1C[C@H](N)[C@H](O)[C@H](C)O1 | 54.5% | 5.01 µM (active) | 5.01 µM (active) | 5.01 µM (active) |  |  |  |
| CSc1ccc2c(c1)C(N1CCN(C)CC1)Cc1ccccc1S2 (centres undefined) | -190% | 3.55 µM (active) | 3.16 µM (active) | 3.16 µM (active) |  |  |  |
| COc1cc(N)c(Cl)cc1C(=O)NC1CCN(Cc2ccccc2)CC1 | 43.1% | 31.6 µM (active) |  | 39.8 µM (active) | inactive |  |  |
| CCN(CCCc1ccccc1)CCCc1ccccc1 | 48.4% | 5.62 µM (active) | 4.47 µM (active) | 4.47 µM (active) |  |  |  |
| CSc1ccc(/C=C2/C(C)=C(CC(=O)O)c3cc(F)ccc32)cc1 | 33.8% |  |  |  | inactive | inactive | inactive |
| CN1CCCCC1CCN1c2ccccc2Sc2ccc(S(C)=O)cc21 (centres undefined) | 68.6% | 7.08 µM (active) | 7.94 µM (active) | 7.94 µM (active) |  |  |  |
| Cc1nc(C2CCCCC2)c(-c2ccc(S(N)(=O)=O)c(F)c2)o1 | 44.4% | 39.8 µM (active) | 31.6 µM (active) | 31.6 µM (active) |  |  |  |
| CCN(CC)CCOC(=O)C(c1ccccc1)C1CCCCC1 (centres undefined) | -237% | 2.82 µM (active) | 1.58 µM (active) | 1.58 µM (active) |  |  |  |
| CCN(CC)CCOc1ccccc1C(=O)CCc1ccccc1 | 42.3% | 15.8 µM (active) | 14.1 µM (active) | 14.1 µM (active) |  |  |  |
| O=C1NC2CCCCN2C12CCN(CCCN1c3ccccc3CCc3ccc(Cl)cc31)CC2 (centres undefined) | -203% | 4.47 µM (active) | 3.16 µM (active) | 3.16 µM (active) |  |  |  |
| CN(C)C/C=C(/c1ccc(Br)cc1)c1cccnc1 | 51.4% | 39.8 µM (active) |  | 35.5 µM (active) | inactive |  |  |
| CN1CCCN=C1COC(=O)C(O)(c1ccccc1)C1CCCCC1 (centres undefined) | 75.7% | 12.6 µM (active) | 12.6 µM (active) | 12.6 µM (active) |  |  |  |
| C[C@@H](CN(C)C)CN1c2ccccc2Sc2ccccc21 | 66.9% | 8.91 µM (active) | 10 µM (active) | 10 µM (active) |  |  |  |
| Clc1ccc2c(c1)CCc1cccnc1C2=C1CCNCC1 | 49.7% | 7.08 µM (active) | 7.94 µM (active) | 7.94 µM (active) |  |  |  |
| C[n+]1cc2c3c(ccc2c2ccc4cc5c(cc4c21)OCO5)OCO3 | -149% | 17.8 µM (active) | 17.8 µM (active) | 17.8 µM (active) |  |  |  |
| Cc1nc2ccccc2n1Cc1ccc(Cl)cc1 | 42.7% |  |  |  | inactive | inactive | inactive |
| CCCCCCCCCCOCC(O)CN (centres undefined) | -191% | 4.47 µM (active) | 1.78 µM (active) | 1.78 µM (active) |  |  |  |
| CN1CCCC(n2nc(Cc3ccc(Cl)cc3)c3ccccc3c2=O)CC1 (centres undefined) | 78.3% | 3.16 µM (active) | 3.16 µM (active) | 3.16 µM (active) |  |  |  |
| CCC(CN)=C(c1ccccc1)c1ccccc1 | 124% | 17.8 µM (active) | 17.8 µM (active) | 17.8 µM (active) |  |  |  |
